According to ChEMBL document CHEMBL3988442, “University of Dundee, Small-Polar-MMV Screening Library” (2021):
Screen size: about 48,000 compounds; about 13,000 (27%) showed an effect of 50% or more. This is one part of the list.

tested on: Wolbachia pipientis; assay: Anti-Wolbachia Cell-Based Screen; assay type: functional; design: scale not given: in the data most compounds retested in dose-response had high values; details: 5 µM

In order of falling “Percent Effect” value:
1. COc1cccc(OC)c1-c1ccnc2cc(CC(=O)NC3CC3)nn12  130.6%
2. O=C(NCCn1cccc1)C(c1ccccc1)N1CCCC1 (stereo not given)  123.6%
3. CCc1nc2ccccc2c(=O)n1CC1(O)CCN(C(=O)C2CC2)CC1.Cl  111.9%
4. CC(=O)N1CC[C@H]2OCC[C@@H](C(=O)Nc3cccnc3C)[C@@H]2C1  106.3%
5. Cc1ccc2[nH]c(CNC(=O)C3CC4(CCNCC4)CN3C)nc2c1C (stereo not given)  105.7%
6. CNC(=O)Cc1cc2nccc(-c3c(OC)cccc3OC)n2n1  105.1%
7. O=C(NCCN1CCCCC1)C(c1ccccc1)N1CCCC1 (stereo not given)  103.1%
8. CCc1nc2ccccc2c(=O)n1CC1(O)CCN(C(=O)C(C)C)CC1  101.9%
9. COc1ccc2nc(CNC(=O)C3CC4(CCNCC4)CN3C)[nH]c2c1 (stereo not given)  101.4%
10. CSCC1CCCN(c2ncnc3oc(C)nc23)C1 (stereo not given)  100.1%
11. CCn1cc(CN2CCCN(C(=O)CCSC)CC2)cn1  96.36%
12. CCc1nc2ccccc2c(=O)n1CC1(O)CCN(CC(=O)OC)CC1  94.95%
13. Cn1cc(C2CCCN2C(=O)c2cnc(C3CC3)s2)cn1 (stereo not given)  90.11%
14. COc1cccc(OC)c1-c1ccnc2cc(CC(=O)N(C)C)nn12  89.81%
15. COc1cccc(OC)c1-c1ccnc2cc(CC(=O)NC(C)C)nn12  87.37%
16. CC(=O)N1CC[C@H]2OCC[C@@H](C(=O)Nc3cccnc3C)[C@H]2C1  87.27%
17. CSCCC(=O)N1CCCN(Cc2cnn(C(C)C)c2)CC1  82.47%
18. CCc1nc2ccccc2c(=O)n1CC1(O)CCN(C(=O)COC)CC1.Cl  76.81%
19. CCN(CC)C(=O)C1CCCN(c2ncnc3oc(C)nc23)C1 (stereo not given)  73.24%
20. Cc1ncsc1CCCNC(=O)C1CC2(CCNCC2)CN1C (stereo not given)  23.09%
21. NC(=O)N1CCCC(C(=O)NCc2ccccc2OC(F)(F)F)C1 (stereo not given)  21.92%
22. Fc1cc(CNCc2ccc3c(c2)CCO3)ccc1N1CCOCC1  14.1%
23. CN1CCOC(C(=O)N2CCC3(CCCCC3)C2)C1 (stereo not given)  13.97%
24. COc1ccccc1CC1CCCN(CC(=O)NC2CC2)C1 (stereo not given)  10.43%
25. CC(=O)N1CC[C@H]2OCC[C@@H](C(=O)N3CCCCO3)[C@@H]2C1  7.512%
26. CCn1nc(C(C)C)cc1C(=O)NCc1nc2ccc(OC)cc2[nH]1  5.154%
27. Cn1cc(C2CCCN2C(=O)CS(=O)(=O)C2CCCC2)cn1 (stereo not given)  4.822%
28. O=C(NCCn1cccc1)C(c1cccnc1)N1CCCC1 (stereo not given)  4.567%
29. CCC(O)CNC(=O)c1cc(COc2ccc(OC)cc2Cl)[nH]n1 (stereo not given)  4.505%
30. CCC(CNC1CCN(C(C)=O)CC1)Oc1ccccc1Cl (stereo not given)  3.786%
31. Cc1nc2c(N3CCC(O)(Cn4ccnc4)CC3)ncnc2o1  2.472%
32. COc1ccc2cc(CN(C)CCN3CCCCC3=O)c(=O)[nH]c2c1  1.998%
33. O=C(NCCN1CCOCC1)C(OC1CCCC1)c1ccccc1 (stereo not given)  1.172%
34. CCc1nnsc1C(=O)N1CCCN(Cc2cnn(C)c2)CC1  1.125%
35. COc1cccc(CCNC(=O)NC(C)C)c1O  -0.2442%
36. CN1CCN(CCNC(=O)C(OC2CCCC2)c2ccccc2)CC1 (stereo not given)  -1.077%
37. COc1ccccc1C1(CNc2cc(C(=O)N(C)C)ccn2)CC1  -1.454%
38. COC(=O)Cn1c(=O)nc2n1C(=O)N(c1ccccc1)C2  -2.891%
39. Cc1ccc(NCCCNC(=O)C2CC3(CCNCC3)CN2C)nc1 (stereo not given)  -3.217%
40. CCc1nc2c(N3CCCC(c4nccn4CCOC)C3)ncnc2o1 (stereo not given)  -3.273%
41. CCCC(=O)N1CCC(O)(Cn2c(CC)nc3ccccc3c2=O)CC1.Cl  -3.591%
42. CSC(C)C(=O)N1CCCN(Cc2cnn(C(C)C)c2)CC1 (stereo not given)  -3.847%
43. O=C(COCC1CC1)N1CCSCC1  -4.058%
44. Cc1nc2ccccc2c(=O)n1Cc1nnnn1C1CC1  -4.17%
45. CN(Cc1nc2ccccc2n1C)CC1CCCN1c1cccnn1 (stereo not given)  -5.038%
46. COc1cccnc1NC(=O)COc1c(C)cccc1C  -5.049%
47. CS(=O)(=O)N1CCC(O)(Cn2c(C3CC3)nc3ccccc3c2=O)CC1  -5.897%
48. Brc1csc(CNCc2nnc3n2CCC3)c1  -6.201%
49. c1c[nH]c(-c2cn(CCSc3cnn[nH]3)nn2)n1  -6.5%
50. CCC[C@@H]1CN(C(=O)c2conc2-c2ccccc2)C[C@H]1N(C)C  -6.905%
51. O=C(CCc1ccccc1)Nc1ncccc1OC(F)F  -7.341%
52. COc1ccc2nc(CNC(=O)c3cc(C(C)C)on3)[nH]c2c1  -7.42%
53. COc1ccccc1CC(=O)NCc1ccnc(NC2CC2)c1  -7.733%
54. Cc1nc2ccccc2c(=O)n1CCC(=O)N1CCSCC1  -8.454%
55. O=C(NCCNc1cccnc1)C(c1cccnc1)N1CCCC1 (stereo not given)  -8.824%
56. NC(=O)CCCNC(=O)c1cc(Br)c2c(c1)OCCO2  -9.821%
57. CCC(CC)(CNC(=O)c1cccn1Cc1cccnc1)N(C)C  -9.831%
58. CC(C)(C)OC(=O)N1CSC[C@@H]1C(=O)NCc1cccc(C#N)c1  -10.68%
59. CC(=O)NCc1ccc(S(=O)(=O)NC(=O)c2ccc3c(c2)CCO3)s1  -11.39%
60. CCCc1ccc(S(=O)(=O)NC2(CC(N)=O)CCC2)cc1  -11.45%
61. COc1ccccc1OCC(=O)n1nc(C)c(C)c1C  -12.46%
62. CC(=O)c1cn(CC(=O)N2CCC(O)(CO)CC2)c2ccccc12  -13.61%
63. CC(C)NC(=O)[C@@H]1CCO[C@@H]2CCN(c3ncccn3)C[C@H]21  -20.97%
64. COc1cccc(CNC(=O)C(C)n2ccnc2C(C)C)c1OC (stereo not given)  -21%
65. CSc1ccccc1CN1C[C@@H]2CC[C@H](C1)N(CC1CC1)C2=O  -21.61%
66. Cn1nnc2c1CCN(S(C)(=O)=O)C2COCC1CC1 (stereo not given)  -21.64%
67. CS(=O)(=O)N1CCN(Cc2c(O)ccc3oc4c(c23)CCCC4)CC1  -24.14%
68. CSCC1CCN(c2nc(N)ncc2C)CC1  -31.92%
69. COCC(=O)N1CCCN(Cc2cc(O)c3ccccc3n2)CC1  -35.6%
70. CCCc1cc(C(=O)N(C)Cc2ccc(OC)c3ncccc23)n(C)n1  -87.89%
